Binding signal data for one sequence are collected here from paper PMC7862700, “An all-to-all approach to the identification of sequence-specific readers for epigenetic DNA modifications on cytosine”.

Holding throughout (assay): DAPPL (digital affinity profiling via proximity ligation, sequencing); 10 mM Tris-HCl pH 7.5, 50 mM NaCl, 1 mM DTT, 4% glycerol, room temperature, 30 min; GST-TFs on glutathione beads, 16-mer random dsDNA library, 0.1% formaldehyde crosslink after washing; high values mean tight binding
Experiment [1] has as its target T1, FLI1 (Homo sapiens, UniProt Q01543 1-452).
T1 sequence: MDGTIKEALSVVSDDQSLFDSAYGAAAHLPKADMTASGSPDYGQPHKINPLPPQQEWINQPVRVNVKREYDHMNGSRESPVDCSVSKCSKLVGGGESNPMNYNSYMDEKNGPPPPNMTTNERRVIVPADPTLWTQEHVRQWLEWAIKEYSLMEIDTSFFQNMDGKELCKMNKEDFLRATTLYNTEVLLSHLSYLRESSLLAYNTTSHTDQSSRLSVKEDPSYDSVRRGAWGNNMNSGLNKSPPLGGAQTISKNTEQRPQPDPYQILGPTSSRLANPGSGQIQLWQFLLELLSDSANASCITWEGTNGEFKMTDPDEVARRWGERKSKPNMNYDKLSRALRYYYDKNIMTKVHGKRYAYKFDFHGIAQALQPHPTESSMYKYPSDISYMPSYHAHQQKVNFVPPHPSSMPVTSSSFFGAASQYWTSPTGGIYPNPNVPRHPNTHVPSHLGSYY
As to conditions: protein: recombinant; tags: N-terminal GST; dsDNA, one strand shown. In outline:
(§1)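 The binding signal reported is, for every hexamer, its read frequency for a factor over its read frequency for the tag-only sample. Reads came from pools of yeast-expressed, GST-fused human transcription factors on glutathione beads, barcoded with DNA and mixed with that sample, which were incubated with 200 nmole of a random double-stranded 16-mer DNA library in Tris/NaCl/DTT/glycerol buffer at room temperature for 30 min. After washing, the pools were crosslinked with 0.1% formaldehyde, proximity-ligated with BsaI/T4 ligase for 1 h at 37 °C, PCR-amplified and sequenced on an Illumina NextSeq500.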

The target in experiment [2] is T2, ELK1 (Homo sapiens, UniProt P19419 1-428).
T2 sequence: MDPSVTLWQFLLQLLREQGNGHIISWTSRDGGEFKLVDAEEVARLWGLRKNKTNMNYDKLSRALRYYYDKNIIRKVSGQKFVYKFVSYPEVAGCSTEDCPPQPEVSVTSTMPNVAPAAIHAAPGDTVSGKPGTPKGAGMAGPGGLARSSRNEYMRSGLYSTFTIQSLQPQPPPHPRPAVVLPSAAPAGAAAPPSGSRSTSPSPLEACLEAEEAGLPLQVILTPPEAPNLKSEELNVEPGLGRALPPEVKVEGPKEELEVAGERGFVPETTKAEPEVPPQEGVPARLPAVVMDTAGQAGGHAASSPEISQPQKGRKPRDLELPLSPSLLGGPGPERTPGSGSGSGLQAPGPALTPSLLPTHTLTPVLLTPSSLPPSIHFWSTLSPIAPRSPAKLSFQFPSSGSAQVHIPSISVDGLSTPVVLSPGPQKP
The conditions noted are these: protein: recombinant; tags: N-terminal GST; dsDNA, one strand shown. An outline of the steps: as §1

The target of experiment [3] is T3, GABPA (Homo sapiens, UniProt Q06546 1-454).
T3 sequence: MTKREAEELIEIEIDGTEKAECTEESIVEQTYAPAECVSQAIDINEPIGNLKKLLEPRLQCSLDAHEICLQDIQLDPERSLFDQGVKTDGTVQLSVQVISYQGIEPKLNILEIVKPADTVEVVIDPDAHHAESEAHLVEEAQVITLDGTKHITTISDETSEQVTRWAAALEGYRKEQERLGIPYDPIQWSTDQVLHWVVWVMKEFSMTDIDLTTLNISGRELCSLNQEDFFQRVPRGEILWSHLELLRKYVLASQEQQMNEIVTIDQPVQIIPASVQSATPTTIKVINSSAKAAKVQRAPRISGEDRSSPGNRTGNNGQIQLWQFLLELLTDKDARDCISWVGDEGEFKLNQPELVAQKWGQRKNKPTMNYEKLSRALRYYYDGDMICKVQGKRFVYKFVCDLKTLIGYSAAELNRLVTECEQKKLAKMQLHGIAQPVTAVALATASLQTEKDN
As to conditions: protein: recombinant; tags: N-terminal GST; dsDNA, one strand shown. In outline:
as §1

For experiment [4], the target named is T4, ERG (Homo sapiens, UniProt P11308 1-479).
T4 sequence: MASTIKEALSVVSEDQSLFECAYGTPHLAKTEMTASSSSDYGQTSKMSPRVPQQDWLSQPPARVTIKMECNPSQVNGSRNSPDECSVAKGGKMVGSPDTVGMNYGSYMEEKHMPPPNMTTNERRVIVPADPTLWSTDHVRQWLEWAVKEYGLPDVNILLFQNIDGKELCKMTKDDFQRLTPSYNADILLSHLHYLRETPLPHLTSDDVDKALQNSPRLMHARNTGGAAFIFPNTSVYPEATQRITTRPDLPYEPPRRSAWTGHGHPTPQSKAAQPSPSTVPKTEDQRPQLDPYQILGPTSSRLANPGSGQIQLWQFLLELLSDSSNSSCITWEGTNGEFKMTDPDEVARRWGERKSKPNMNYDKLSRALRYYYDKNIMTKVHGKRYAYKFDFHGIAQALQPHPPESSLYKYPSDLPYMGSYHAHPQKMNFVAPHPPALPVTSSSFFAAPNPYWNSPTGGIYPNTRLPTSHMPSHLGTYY
As to conditions: protein: recombinant; tags: N-terminal GST; dsDNA, one strand shown. An outline of the steps: as §1

Experiment [5] addresses ELF1 (Homo sapiens, UniProt P32519 1-619). The conditions noted are these: protein: recombinant; tags: N-terminal GST; dsDNA, one strand shown. In outline:
as §1

In experiment [6] the target is T5, EHF (Homo sapiens, UniProt Q9NZC4 1-300).
T5 sequence: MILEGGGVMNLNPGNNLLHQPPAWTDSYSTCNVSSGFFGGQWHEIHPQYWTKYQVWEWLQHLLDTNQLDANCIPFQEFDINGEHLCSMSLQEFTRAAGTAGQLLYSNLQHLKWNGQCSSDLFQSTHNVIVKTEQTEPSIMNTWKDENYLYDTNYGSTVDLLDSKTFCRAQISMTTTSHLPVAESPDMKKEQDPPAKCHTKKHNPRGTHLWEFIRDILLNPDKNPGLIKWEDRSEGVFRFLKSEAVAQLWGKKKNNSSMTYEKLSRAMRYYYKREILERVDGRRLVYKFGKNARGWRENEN
The conditions noted are these: protein: recombinant; tags: N-terminal GST; dsDNA, one strand shown. An outline of the steps:
as §1

The target in experiment [7] is SPI1 (Homo sapiens, UniProt P17947 1-270). The conditions noted are these: protein: recombinant; tags: N-terminal GST; dsDNA, one strand shown. An outline of the steps: as §1
The target in experiment [8] is SPIB (Homo sapiens, UniProt Q01892 1-262). As to conditions: protein: recombinant; tags: N-terminal GST; dsDNA, one strand shown. In outline: as §1
Experiment [9] addresses T6, ELK3 (Homo sapiens, UniProt P41970 1-407).
T6 sequence: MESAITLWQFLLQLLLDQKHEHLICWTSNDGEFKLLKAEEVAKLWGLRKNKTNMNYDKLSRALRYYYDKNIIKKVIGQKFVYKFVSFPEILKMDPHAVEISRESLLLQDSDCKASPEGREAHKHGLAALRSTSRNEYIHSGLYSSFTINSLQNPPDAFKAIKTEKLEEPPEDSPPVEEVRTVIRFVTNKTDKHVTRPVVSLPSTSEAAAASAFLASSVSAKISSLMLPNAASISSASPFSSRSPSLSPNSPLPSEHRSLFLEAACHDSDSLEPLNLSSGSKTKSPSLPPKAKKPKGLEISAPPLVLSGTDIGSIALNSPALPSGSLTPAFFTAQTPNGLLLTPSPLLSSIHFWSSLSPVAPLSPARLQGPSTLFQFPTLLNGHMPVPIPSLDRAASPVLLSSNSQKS
The conditions noted are these: protein: recombinant; tags: N-terminal GST; dsDNA, one strand shown. In outline:
as §1

Experiment [10] deals with T7, FEV (Homo sapiens, UniProt Q99581 1-238).
T7 sequence: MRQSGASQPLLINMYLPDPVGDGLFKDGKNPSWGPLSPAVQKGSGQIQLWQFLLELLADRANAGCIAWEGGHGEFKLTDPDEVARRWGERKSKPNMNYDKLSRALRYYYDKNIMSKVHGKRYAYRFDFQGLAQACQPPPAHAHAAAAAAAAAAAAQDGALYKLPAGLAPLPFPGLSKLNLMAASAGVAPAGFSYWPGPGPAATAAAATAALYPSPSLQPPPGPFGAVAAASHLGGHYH
As to conditions: protein: recombinant; tags: N-terminal GST; dsDNA, one strand shown. In outline: as §1

Experiment [11] concerns the target ETV5 (Homo sapiens, UniProt P41161 1-510). The conditions noted are these: protein: recombinant; tags: N-terminal GST; dsDNA, one strand shown. An outline of the steps: as §1
Experiment [12] deals with HSF1 (Homo sapiens, UniProt Q00613 1-529). As to conditions: protein: recombinant; tags: N-terminal GST; chain copies: 3; dsDNA, one strand shown. In outline: as §1
Experiment [13] has as its target T8, SPIC (Homo sapiens, UniProt Q8N5J4 1-248).
T8 sequence: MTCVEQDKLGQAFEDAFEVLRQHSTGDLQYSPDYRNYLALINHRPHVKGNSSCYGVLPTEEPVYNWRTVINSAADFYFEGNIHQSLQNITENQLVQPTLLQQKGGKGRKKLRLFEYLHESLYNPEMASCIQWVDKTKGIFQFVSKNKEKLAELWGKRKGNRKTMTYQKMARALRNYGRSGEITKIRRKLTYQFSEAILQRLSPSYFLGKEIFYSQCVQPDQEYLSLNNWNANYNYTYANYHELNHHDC
The conditions noted are these: protein: recombinant; tags: N-terminal GST; dsDNA, one strand shown. An outline of the steps: as §1

Experiment [14] has as its target ELF4 (Homo sapiens, UniProt Q99607 1-663). As to conditions: protein: recombinant; tags: N-terminal GST; dsDNA, one strand shown. In outline: as §1
The target in experiment [15] is T9, ELK4 (Homo sapiens, UniProt P28324-2 1-405).
T9 sequence: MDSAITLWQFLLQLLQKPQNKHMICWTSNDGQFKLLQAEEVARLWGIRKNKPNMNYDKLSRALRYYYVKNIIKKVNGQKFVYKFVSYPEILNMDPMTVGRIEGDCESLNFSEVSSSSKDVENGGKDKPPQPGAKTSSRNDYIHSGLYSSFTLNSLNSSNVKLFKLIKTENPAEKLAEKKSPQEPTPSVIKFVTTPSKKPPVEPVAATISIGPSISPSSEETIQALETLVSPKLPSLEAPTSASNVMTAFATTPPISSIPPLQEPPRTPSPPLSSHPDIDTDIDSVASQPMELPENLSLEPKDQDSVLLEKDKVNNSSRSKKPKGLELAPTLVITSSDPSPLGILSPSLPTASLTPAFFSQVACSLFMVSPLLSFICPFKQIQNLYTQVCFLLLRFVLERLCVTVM
As to conditions: protein: recombinant; tags: N-terminal GST; dsDNA, one strand shown. An outline of the steps:
as §1

Experiment [16] has as its target T10, ETV2 (Homo sapiens, UniProt O00321 1-342).
T10 sequence: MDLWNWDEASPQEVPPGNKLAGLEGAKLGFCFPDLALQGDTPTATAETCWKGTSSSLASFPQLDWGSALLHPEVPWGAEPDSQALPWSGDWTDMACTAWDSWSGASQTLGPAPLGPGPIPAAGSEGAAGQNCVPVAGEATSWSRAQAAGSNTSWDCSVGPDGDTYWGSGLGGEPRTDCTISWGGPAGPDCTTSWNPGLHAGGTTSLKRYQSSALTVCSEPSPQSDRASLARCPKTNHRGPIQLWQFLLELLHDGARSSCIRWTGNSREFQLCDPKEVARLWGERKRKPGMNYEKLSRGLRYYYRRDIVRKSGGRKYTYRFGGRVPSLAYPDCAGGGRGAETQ
As to conditions: protein: recombinant; tags: N-terminal GST; dsDNA, one strand shown. In outline:
as §1

In experiment [17] the target is T11, ELF3 (Homo sapiens, UniProt P78545 1-371).
T11 sequence: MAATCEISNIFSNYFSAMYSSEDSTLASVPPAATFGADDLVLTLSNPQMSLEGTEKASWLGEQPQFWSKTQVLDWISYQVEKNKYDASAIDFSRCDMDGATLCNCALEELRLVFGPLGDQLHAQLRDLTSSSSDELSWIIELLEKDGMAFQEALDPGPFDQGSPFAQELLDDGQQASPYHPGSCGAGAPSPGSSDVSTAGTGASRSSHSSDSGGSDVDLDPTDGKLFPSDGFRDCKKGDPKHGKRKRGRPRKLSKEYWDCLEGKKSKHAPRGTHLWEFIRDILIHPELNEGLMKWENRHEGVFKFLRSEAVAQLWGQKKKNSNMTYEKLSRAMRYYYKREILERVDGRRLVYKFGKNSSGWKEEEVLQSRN
The conditions noted are these: protein: recombinant; tags: N-terminal GST; dsDNA, one strand shown. An outline of the steps:
as §1

The target of experiment [18] is ETV1 (Homo sapiens, UniProt P50549 1-477). The conditions noted are these: protein: recombinant; tags: N-terminal GST; dsDNA, one strand shown. In outline:
as §1

Chain of SPIB (Q01892 whole entry): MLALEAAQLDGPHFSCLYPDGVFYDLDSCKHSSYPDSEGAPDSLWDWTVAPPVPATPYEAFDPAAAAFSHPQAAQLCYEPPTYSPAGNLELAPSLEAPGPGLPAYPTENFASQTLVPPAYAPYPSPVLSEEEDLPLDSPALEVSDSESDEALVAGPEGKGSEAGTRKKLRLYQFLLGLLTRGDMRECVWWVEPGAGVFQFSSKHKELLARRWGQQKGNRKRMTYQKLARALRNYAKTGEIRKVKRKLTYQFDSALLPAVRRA
Chain of ELF1 (P32519 whole entry): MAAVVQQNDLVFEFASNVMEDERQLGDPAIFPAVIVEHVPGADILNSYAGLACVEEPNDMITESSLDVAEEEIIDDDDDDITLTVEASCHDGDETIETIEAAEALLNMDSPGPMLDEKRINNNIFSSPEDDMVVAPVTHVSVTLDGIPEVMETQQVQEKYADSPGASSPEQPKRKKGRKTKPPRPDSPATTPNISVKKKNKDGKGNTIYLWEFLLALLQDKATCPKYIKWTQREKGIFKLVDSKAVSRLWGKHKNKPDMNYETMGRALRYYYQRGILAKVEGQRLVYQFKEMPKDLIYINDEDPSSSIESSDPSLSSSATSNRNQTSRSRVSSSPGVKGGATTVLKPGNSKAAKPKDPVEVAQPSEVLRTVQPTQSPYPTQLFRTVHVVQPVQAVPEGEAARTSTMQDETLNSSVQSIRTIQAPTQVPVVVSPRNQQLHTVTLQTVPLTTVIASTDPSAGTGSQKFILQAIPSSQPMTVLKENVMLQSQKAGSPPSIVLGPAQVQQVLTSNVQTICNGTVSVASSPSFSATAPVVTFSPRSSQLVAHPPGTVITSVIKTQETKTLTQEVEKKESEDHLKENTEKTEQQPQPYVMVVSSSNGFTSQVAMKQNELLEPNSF
Chain of HSF1 (Q00613 whole entry): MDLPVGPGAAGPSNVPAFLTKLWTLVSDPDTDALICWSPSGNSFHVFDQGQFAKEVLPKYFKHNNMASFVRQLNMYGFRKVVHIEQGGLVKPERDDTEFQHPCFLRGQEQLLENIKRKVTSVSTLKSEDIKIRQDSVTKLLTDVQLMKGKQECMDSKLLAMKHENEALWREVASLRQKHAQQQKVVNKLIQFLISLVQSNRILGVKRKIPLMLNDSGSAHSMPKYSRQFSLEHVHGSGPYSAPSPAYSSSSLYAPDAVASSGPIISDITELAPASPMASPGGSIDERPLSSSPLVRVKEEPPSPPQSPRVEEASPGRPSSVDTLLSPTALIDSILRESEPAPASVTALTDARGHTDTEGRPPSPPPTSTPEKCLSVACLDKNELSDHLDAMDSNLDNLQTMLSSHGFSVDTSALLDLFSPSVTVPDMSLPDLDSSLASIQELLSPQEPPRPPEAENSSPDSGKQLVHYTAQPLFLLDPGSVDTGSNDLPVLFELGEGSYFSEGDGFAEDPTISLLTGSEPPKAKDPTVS
Chain of ETV5 (P41161 whole entry): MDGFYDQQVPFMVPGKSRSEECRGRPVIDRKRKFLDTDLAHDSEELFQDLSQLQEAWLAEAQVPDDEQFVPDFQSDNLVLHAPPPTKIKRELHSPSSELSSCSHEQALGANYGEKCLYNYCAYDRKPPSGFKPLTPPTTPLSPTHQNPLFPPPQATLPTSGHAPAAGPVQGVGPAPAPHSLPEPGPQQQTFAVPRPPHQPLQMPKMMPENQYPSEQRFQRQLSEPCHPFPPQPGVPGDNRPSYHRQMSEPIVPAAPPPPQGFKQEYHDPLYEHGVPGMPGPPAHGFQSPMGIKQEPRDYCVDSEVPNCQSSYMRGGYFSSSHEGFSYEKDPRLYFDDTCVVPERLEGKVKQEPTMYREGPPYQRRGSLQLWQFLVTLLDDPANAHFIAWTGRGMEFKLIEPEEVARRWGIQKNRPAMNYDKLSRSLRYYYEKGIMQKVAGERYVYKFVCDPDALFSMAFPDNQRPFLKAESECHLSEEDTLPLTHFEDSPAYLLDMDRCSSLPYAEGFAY
Chain of ELF4 (Q99607 whole entry): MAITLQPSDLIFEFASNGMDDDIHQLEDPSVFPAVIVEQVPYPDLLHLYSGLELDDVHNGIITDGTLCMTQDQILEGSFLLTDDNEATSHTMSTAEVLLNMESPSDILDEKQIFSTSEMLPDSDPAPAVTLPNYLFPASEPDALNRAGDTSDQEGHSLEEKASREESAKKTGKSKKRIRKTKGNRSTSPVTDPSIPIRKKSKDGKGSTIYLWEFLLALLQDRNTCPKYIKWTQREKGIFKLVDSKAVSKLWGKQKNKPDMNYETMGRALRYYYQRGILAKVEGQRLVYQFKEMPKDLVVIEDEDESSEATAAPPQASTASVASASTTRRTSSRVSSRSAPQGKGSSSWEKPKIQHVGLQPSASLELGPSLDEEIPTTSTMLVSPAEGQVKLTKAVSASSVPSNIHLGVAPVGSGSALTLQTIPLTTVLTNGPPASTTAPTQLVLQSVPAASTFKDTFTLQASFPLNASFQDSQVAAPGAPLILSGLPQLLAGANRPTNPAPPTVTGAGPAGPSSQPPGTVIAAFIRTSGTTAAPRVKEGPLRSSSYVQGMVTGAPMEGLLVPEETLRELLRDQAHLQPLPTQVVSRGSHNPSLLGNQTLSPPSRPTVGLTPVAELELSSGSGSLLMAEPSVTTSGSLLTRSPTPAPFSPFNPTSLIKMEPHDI
Chain of ETV1 (P50549 whole entry): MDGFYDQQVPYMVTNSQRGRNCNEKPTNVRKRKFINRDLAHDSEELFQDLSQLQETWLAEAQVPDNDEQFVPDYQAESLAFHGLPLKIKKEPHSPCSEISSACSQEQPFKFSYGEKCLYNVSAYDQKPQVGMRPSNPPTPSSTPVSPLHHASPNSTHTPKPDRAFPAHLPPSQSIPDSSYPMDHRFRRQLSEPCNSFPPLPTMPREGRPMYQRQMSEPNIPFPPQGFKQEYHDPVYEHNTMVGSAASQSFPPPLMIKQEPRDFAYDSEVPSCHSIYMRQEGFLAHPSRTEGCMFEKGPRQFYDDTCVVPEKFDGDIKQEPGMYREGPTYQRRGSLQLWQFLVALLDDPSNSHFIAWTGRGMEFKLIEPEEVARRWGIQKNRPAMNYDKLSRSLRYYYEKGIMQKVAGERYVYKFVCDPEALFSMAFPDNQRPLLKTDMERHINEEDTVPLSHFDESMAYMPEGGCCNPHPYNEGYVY

Take ACATAC: the binding signal in [1] was 1.18 fold enrichment (6-mer frequency, TF over GST control); in experiment [2] it was 1.14 fold enrichment (6-mer frequency, TF over GST control); in [3], 1.19 fold enrichment (6-mer frequency, TF over GST control); in [4], 1.19 fold enrichment (6-mer frequency, TF over GST control); in experiment [5] it was 1.17 fold enrichment (6-mer frequency, TF over GST control); in experiment [6], 1.14 fold enrichment (6-mer frequency, TF over GST control). Moreover, the binding signal in experiment [7] is 1.16 fold enrichment (6-mer frequency, TF over GST control); in experiment [8] it was 1.09 fold enrichment (6-mer frequency, TF over GST control); in experiment [9], 1.17 fold enrichment (6-mer frequency, TF over GST control); in [10] it was 1.13 fold enrichment (6-mer frequency, TF over GST control); in [11], 1.17 fold enrichment (6-mer frequency, TF over GST control); in [12] it was 1.07 fold enrichment (6-mer frequency, TF over GST control). The binding signal in experiment [13] is 1.11 fold enrichment (6-mer frequency, TF over GST control); in experiment [14] it was 1.21 fold enrichment (6-mer frequency, TF over GST control); in [15], 1.01 fold enrichment (6-mer frequency, TF over GST control); in experiment [16] it was 1.32 fold enrichment (6-mer frequency, TF over GST control); in experiment [17], 1.25 fold enrichment (6-mer frequency, TF over GST control); in experiment [18] it was 1.15 fold enrichment (6-mer frequency, TF over GST control).
